Screening results deposited in PubChem BioAssay by National Center for Advancing Translational Sciences (NCATS).
AMA1 RON2 block: disrupts binding of P. falciparum AMA1 to RON2; AID 720542; Potency, µM (doses to about 58.2 µM), hits mostly inhibitors; AlphaScreen AMA1-biotinylated RON2 peptide binding; actives 0.2% (n = 360,000); further: nearly all actives have a fitted effect of over 45% in size
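AMA1 (3D7) with his tag at 25 nM final met compounds first, then biotinylated RON2 peptide at 25 nM; detection used donor plus acceptor beads, 10 µg/mL apiece, read by AlphaScreen after 30 min at room temperature.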
Pf growth 48h: inhibits P. falciparum growth in the first generation, 48 h. AID 504832. actives 5.9% (n = 310,000). Potency, µM (top dose mostly 28.7 µM), most hits filed as inhibitors. P. falciparum luciferase growth in erythrocytes, 48 h
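Parasite viability was followed by luminescence of a genomically integrated firefly luciferase. Cultures held 0.1% parasitemia at 2% hematocrit (final), incubated under 5% CO2 at 37 C.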
SARS PLP yeast: SARS-CoV PLP inhibition in yeast | Potency, µM (series often up to 32.9 µM), usual class: activators | actives 0.19% (n = 330,000) | S. cerevisiae expressing SARS-CoV PLpro, growth rescue; calls by dose curve; further: nearly all actives have a fitted effect of over 55% in size
Pf growth 96h: P. falciparum growth inhibition at 96 hours | P. falciparum luciferase reporter growth, 96 h | Potency, µM (series often up to 28.7 µM), hits mostly inhibitors | actives 6.9% (n = 320,000) | AID 504834
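Two-generation exposure (96 h) targets delayed-death phenotype. Reporter parasites carrying integrated firefly luciferase, in red cells at 2% hematocrit and 0.05% parasitemia final, kept at 37 C, 5% CO2; luminescence loss indicates inhibition.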
Hits are given with their value; . = inactive; ? = inconclusive; / = not tested or not shown; [ ] = dose if it differs, or a comment. Most compounds without a hit are left out; they make up all but 9.4% or so of the library. Unless noted, the call rests on the fitted dose curve; in most records, active means well fitted curve in the direction sought with a large enough effect; inconclusive means small, poorly fitted or top-dose-only effect, or another doubt; inactive means no such curve, though single readings can be large; an effect the other way counts as inactive or inconclusive.

SMILES	AMA1 RON2 block	Pf growth 48h	SARS PLP yeast	Pf growth 96h
O=C(c1ccco1)N1CCN(C(c2ccccc2Cl)c2nnnn2Cc2ccco2)CC1 (centres undefined)	.	?	.	/
CC/C(O)=C1\C(=O)CC(c2ccccc2)CC1=NCCc1c(C)[nH]c2ccc(C)cc12 (centres undefined)	.	?	.	?
C=CCN(CC=C)Cc1cc(=O)oc2ccc3ccccc3c12	.	/	/	/
CCN(Cc1ccccc1)C(=O)C1CCN(S(=O)(=O)c2ccc3c(c2)OCCO3)CC1	.	?	.	13.1µM
O=C1C(=O)c2ccc(-c3ccccc3)cc2-c2ccccc21	.	10µM	.	3.7µM
O=[N+]([O-])c1cc(Cl)ccc1NCCc1ccccn1	22.4µM	.	.	.
Nc1nc(NCC2CCCO2)nc(Nc2ccccc2)c1[N+](=O)[O-] (centres undefined)	.	10µM	.	?
CN1/C(=C/C(=O)C2CCC2)Sc2ccccc21	.	.	.	.
Nc1cccc(/C=C/c2ccncc2)c1	.	.	.	.
COc1ccc(N(C(=O)Cn2cnc3ccccc32)C(C(=O)NC2CCCCC2)c2ccccc2)cc1 (centres undefined)	.	13.1µM	.	?
COc1cc(/C=N/N=C(\N)c2nonc2N)cc(OC)c1O	.	.	.	.
COC(=O)c1ccc(C23CC4(C2)[C@H](CN(Cc2ccc(C(F)(F)F)cc2)[C@@H]4c2ccccc2)C3c2ccc(Cl)nc2)cc1 (some centres undefined)	.	5.22µM	.	11.7µM
C=C(C)C1CC=C(C)/C(=N/NC(=O)c2cccs2)C1 (centres undefined)	.	.	.	.
Cc1ccc(CC(=O)O/N=C(\N)Cc2ccc([N+](=O)[O-])cc2)cc1	.	.	.	.
O=C(OCC(=O)N1CCN(S(=O)(=O)c2ccccc2)CC1)c1ccc([N+](=O)[O-])o1	.	.[5.75 µM]	.	.
CCCCNC(=O)c1nc2ncc(Br)cn2n1	.	.	.	.
N#Cc1cccc(S(=O)(=O)N2CCN(c3ccnc4cc(Cl)ccc34)CC2)c1	.	13.1µM	.	2.33µM
COc1ccc(O)c(/C=N/Nc2nc(C)cc(-c3ccccc3)n2)c1	.	/	/	/
O=C(NC(=S)N1CCCCC1)C12CC3CC(CC(C3)C1)C2	.	/	?	?
O=C(c1ccc([N+](=O)[O-])s1)N1CCN(c2cccc(Cl)c2)CC1	?	?	.	12µM
Cc1ccc(N2C(=O)N3[C@H](c4ccc(F)cc4)[C@@H]4C(=O)N(C5CCCCC5)C(=O)[C@@H]4[C@]3(Cc3ccccc3)C2=O)cc1	.	.	.	12µM
COc1ccc2c(c1)c(N=NC(N)=S)c(O)n2CC(=O)c1ccccc1	.	/	.	.
S=C1NCN(C2CCCCC2)CN1CCc1ccccc1	.	4.7µM	.	1.9µM
COc1cc2c(cc1OC)N1C(=O)CC(OCC(=O)O)C3C4CC5(CCN5C(=O)C4=O)C2C31 (centres undefined)	.	12µM	.	.
COc1cc2c(C)nc3c(c(C)nn3-c3ccccc3)c2cc1OC	.	.	.	.
SMILES	AMA1 RON2 block	Pf growth 48h	SARS PLP yeast	Pf growth 96h
O=C(OCC(=O)N1CCCCC1)c1cccs1	.	/	.	/
CCOCCCNC(=S)NCCCNc1nc2cc3c(cc2cc1C#N)OCO3	.	?	.	?
CC(C)(C)c1cc(OS(C)(=O)=O)ccc1O	.	.	.	.
CC(=O)c1ccc(NC(=O)Nc2ccc(Br)cc2C)cc1	.	.	.	.
CC1(c2ccc(Cl)cc2Cl)NC(=O)N(CC(=O)NC2CCCCC2)C1=O (centres undefined)	.	?	.	?
CCCCCC(=O)N/N=C/c1ccc([N+](=O)[O-])o1	.	/	.	/
CC(=O)c1c(C)oc2ccc(O)c(CN3CCOCC3)c12	.	/	.	7.4µM
CCCCCOC(=O)c1ccc(NC(=O)c2ccco2)cc1	.	1.31µM	.	.
CCCCC1C2=C(CC(C)(C)CC2=O)OC2=C1C(=O)CC(C)(C)C2	.[2.32 µM]	?	.	12µM
CC(C)S(=O)(=O)N1CCN(c2ccnc3cc(Cl)ccc23)CC1	.	5.22µM	.	9.28µM
COC(=O)c1cccc(Cn2c(Cl)c(/C=N/NC(=O)c3ccco3)sc2=O)c1	.	9.3µM	.	8.3µM
O=C1C(Cc2ccccc2)C(c2ccccc2)N1c1ccccc1 (centres undefined)	.	?	.	10µM
COc1cc(NC(=O)c2ccnc(N)c2)cc(C(=O)Nc2cccc(C(F)(F)F)c2)c1	.	2.1µM	.	1.9µM
CCN(C(=O)CCN1C(=O)c2ccccc2S1(=O)=O)c1ccccc1	.	.	.	.
Cn1nc(C(F)(F)F)c(-c2cccc(C(F)(F)F)c2)c1NC(=O)c1ccco1	.	?	.	.
CC(=O)Nc1cccc(Oc2ncccc2[N+](=O)[O-])c1	.	.	.	.
Cc1cc(NC(=O)CSc2nc(-c3cccs3)cc(C(F)(F)F)n2)no1	.	?	.	1.9µM
